# HIV RNase H inh-1: HIV-1 RT RNase H inhibitors, primary screen, biochemical, fluorescence. Gag-Pol polyprotein (Human immunodeficiency virus type 1 group M subtype B (isolate …. RT-RNase H RNA/DNA duplex cleavage. inhibition, % at 10 µM. AID 565, 2006. 65,000 compounds, 1.9% hits; in the data active = inhibition above about 50%
# HIV RNase H inh-2: HIV-1 RT RNase H inhibitors, retest, confirmation, biochemical. shares compounds with HIV RNase H inh-1. Recombinant RT RNase H, fluorescent RNA/DNA duplex cleavage. inhibition, % at 10 µM. 1,000 compounds, 39% hits; in the data active = inhibition above about 48%; inconclusive = no clear call, values can overlap the other calls
# * marks the source's active call; other numbers are inactive results; u = inconclusive. Only a selection was taken, and hits are over-represented in it overall.
SMILES,HIV RNase H inh-1,others
O=C(CSc1nnc(-c2ccc(F)cc2)o1)N1CCN(C(=O)c2ccco2)CC1,81*,HIV RNase H inh-2=32
CCCCOC(=O)Nc1ccc(S(=O)(=O)Nc2cc(C)nc(C)n2)cc1,-2,
COc1ccc(OC)c(-n2c(SCC(=O)NCc3ccco3)nnc2-c2c[nH]c3ccccc23)c1,-1,
O=C(Nc1ccccc1)N1CCCC(c2nc(-c3cccs3)no2)C1 (centres undefined),8,
COCCNC(=O)C1CCN(S(=O)(=O)c2ccccc2)CC1,1,
COc1ccccc1N1CCN(S(=O)(=O)c2ccc(Cl)s2)CC1,0,
CC(C)Oc1ccc(-c2nn(-c3ccccc3)cc2/C=c2\sc3ncnn3c2=O)cc1,70*,HIV RNase H inh-2=u
Cc1nn(-c2ccccc2)c2nc(-c3ccco3)cc(C(=O)O)c12,23,
CCOC(=O)N1CCN(C(=O)CSc2cc(C)nc3c(-c4ccccc4OC)c(C)nn23)CC1,-1,
O=C(c1ccco1)N(Cc1cc2ccccc2[nH]c1=O)C1CCCCC1,0,
O=C1CC(N2CCC(O)(c3ccc(Cl)cc3)CC2)C(=O)N1Cc1ccc(N2CCCC2=O)cc1 (centres undefined),8,
CCCCN(CCCC)S(=O)(=O)c1ccc(C(=O)Nc2nnc(COC)o2)cc1,21,
O=C(COC(=O)C1CCCCC1C(=O)N1CCc2ccccc21)NCc1ccco1 (centres undefined),24,
CCc1ccccc1NC(=O)CN1C(=O)C2CCCN2c2ncc(Cl)cc21 (centres undefined),-3,
CNC(=O)c1cc2cccc(OC)c2oc1=O,13,
CCOc1cc2[nH]c(=O)n(CC3CCC(C(=O)NCCCOC)CC3)c(=O)c2cc1OCC (centres undefined),0,
COc1ccc(NC(=O)c2cc3n(n2)C(C(F)(F)F)CC(c2ccco2)N3)cc1 (centres undefined),6,
COc1ccc(-c2nnc3sc(C4CCCCC4)nn23)cc1OC,-1,
Cc1cccc(-c2nsc(SCC(=O)Nc3nccs3)n2)c1,82*,HIV RNase H inh-2=74*
CC(C)Cn1c(=O)c(C(=O)Nc2cnccn2)c(O)c2ccccc21,-12,
C=CCOC(=O)N1CCN(c2cccc(C(F)(F)F)c2)CC1,-6,
CN(C)c1nc(Oc2ccc(=O)[nH]n2)nc(N2CCCCC2)n1,-20,
Nc1nc(-c2ccco2)cs1,41,
N=c1cc(C2(O)CCCCC2)n2c(nc3ccccc32)s1,-13,
CN(C)c1ccc(NC(=O)CN2C(=O)CC(c3ccccc3)=Nc3ccccc32)cc1,89*,HIV RNase H inh-2=41
SMILES,HIV RNase H inh-1,others
Nc1c(C(=O)Nc2ccccc2)sc2nc(-c3ccco3)ccc12,87*,HIV RNase H inh-2=4
CCOC(=O)N1CCN(C(=O)c2ccc3c(=O)n(CCc4ccccc4)c(=O)[nH]c3c2)CC1,-8,
COc1ccc(C2SCC(=O)Nc3c2c(=O)[nH]n3C2CCCCCC2)cc1 (centres undefined),-1,
COc1cc(NS(C)(=O)=O)c(OC)cc1NC(=O)c1ccccc1,1,
O=C(NCC1CCCO1)c1sc(=S)n2c1[nH]c(=O)c1ccc(C(=O)N3CCCCC3)cc12 (centres undefined),-1,
CN(C)c1ccc(NC(=O)CCCc2ccccc2)cc1,12,
Cc1c(-c2cccs2)[n+](=O)c2c(n1[O-])CCCCC2,-7,
Cc1ccc(-c2cc(C(F)F)n3ncc(C(=O)NCc4ccco4)c3n2)cc1,70*,HIV RNase H inh-2=74*
O=C(c1ccccc1S(=O)(=O)NCc1ccccc1)N1CCCC1,-16,
CCC(C)NC(=O)CCNS(=O)(=O)c1ccc(Br)cc1 (centres undefined),0,
COc1ccc(OC)c(C2C3=C(CCCC3=O)Nc3nc4ccccc4n32)c1 (centres undefined),-14,
Cc1ccc2nc(NC(=O)CN(C)S(=O)(=O)c3ccc(Br)s3)sc2c1,-4,
COc1ccccc1-c1c(C#N)c(SCC(=O)N2CCCC2)nc(C)c1C(N)=O,65*,HIV RNase H inh-2=-2
c1ccc(Cn2nnc3c(N4CCC5(CC4)OCCO5)ncnc32)cc1,-23,
CCc1cccc(NC(=O)CN(c2ccc(OC)cc2)S(=O)(=O)c2c(C)n[nH]c2C)c1,-6,
O=c1cc(NCc2ccco2)c2ccccc2o1,-1,
O=C(NCc1ccco1)c1cc2nc(-c3ccc4c(c3)OCO4)cc(C(F)(F)F)n2n1,16,
O=c1c2ccccc2sn1-c1cc(S(=O)(=O)N2CCOCC2)ccc1N1CCOCC1,95*,HIV RNase H inh-2=61*
CN(C)C=Nc1ncc2c([nH]c3ccccc32)c1C#N,1,
Clc1ccc(-c2nnc3sc(-c4ccccn4)nn23)cc1,-8,
COCCOC(=O)C1=C(C)N=C2SCCC(=O)N2C1c1cc(Br)ccc1OC (centres undefined),3,
CCOc1c(Br)cc(C2NS(=O)(=O)N=C3CCCCCN32)cc1OC (centres undefined),-6,
Cc1ccc(-n2c(CSc3nc(C)cc(C)n3)nnc2SCC(=O)N2CCCC2)cc1,-2,
COc1cc(N=c2ssnc2Cl)cc(OC)c1OC,91*,HIV RNase H inh-2=76*
Cc1ccc(CSc2nc3c(c(=O)[nH]2)C(c2ccncc2)C2=C(CCCC2=O)N3)cc1 (centres undefined),59*,HIV RNase H inh-2=40
SMILES,HIV RNase H inh-1,others
CC(C)CC(C(=O)NCc1ccccn1)N1C(=O)c2ccccc2C1=O (centres undefined),-5,
CCc1ccccc1N(C(=O)CCC(=O)Nc1cc(C)on1)C(C(=O)NC1CCCC1)c1ccco1 (centres undefined),5,
Cc1cc(/C=N/n2cnnc2)c(C)n1-c1ccc(Cl)cc1Cl,-37,
N#CC1=C(N)SC2(CCCCC2)SC1c1ccccc1 (centres undefined),59*,HIV RNase H inh-2=22
O=C(COc1ccc(Br)cc1)Nc1ccc(-c2nnc(-c3ccco3)o2)cc1,67*,HIV RNase H inh-2=72*
CCOC(=O)C1=C(C)NC(=O)NC1c1ccc2c(c1)OCCO2 (centres undefined),-17,
Cc1ccc(N2C(=O)c3sc4nnc(C)c(=O)n4c3C2=O)cc1,0,
CC(=O)Nc1nc2n(n1)C(c1ccc(Cl)cc1)C=C(C)N2 (centres undefined),0,
CCOC(=O)N1CCC(NC(=O)c2cccc3c2C(=O)N(c2ccc(OC)cc2)C3)CC1,40,
CN(C1=NC(=O)C(CC(=O)Nc2ccc(Br)cc2)S1)c1ccc(O)cc1 (centres undefined),3,
O=C1C2ON(c3ccc(Cl)cc3)C(c3ccco3)C2C(=O)N1c1ccccc1 (centres undefined),-6,
COc1cc(-c2nnc(SCC(=O)c3ccc(C)cc3)o2)cc(OC)c1OC,-7,
COc1ccc(S(=O)(=O)Nc2ccccc2C(F)(F)F)cc1,-16,
CCOC(=O)C1=C(C)N=c2s/c(=C3\C(=O)Nc4ccccc43)c(=O)n2C1c1ccc2c(c1)OCO2 (centres undefined),86*,HIV RNase H inh-2=67*
c1ccc2c(c1)CCN(c1nc3cc4c(cc3s1)OCO4)C2,43,
Cc1cccn2c(=O)c3cc(C(=O)N4CCN(c5ccccc5)CC4)n(C)c3nc12,-7,
COc1ccc(CCn2c(C)cc3c(c2=O)C(c2ccc4c(c2)OCO4)C(C#N)=C(N)O3)cc1OC (centres undefined),-10,
COc1ccccc1-c1coc2cc(O)cc(O)c2c1=O,-2,
COc1ccc(OC)c(S(=O)(=O)N2CCC(C(=O)N3CCc4ccccc4C3)CC2)c1,-49,
Nc1nc2ccc(N3CCOCC3)cc2s1,11,
CCOC(=O)C1=C(C)N=c2s/c(=C\c3ccncc3)c(=O)n2C1c1ccc2c(c1)OCO2 (centres undefined),20,
CN(C)c1ccc(CN(C(=O)C2COc3ccccc3O2)C2CCS(=O)(=O)C2)cc1 (centres undefined),2,
NC(=O)c1sc2nc(N3CCCCC3)c3c(c2c1N)CCCC3,-35,
